Assay results taken from PubChem BioAssay (NCATS).
Several values for one entry are separate records, joined by “and”; a condition that tells them apart may be missing. Equal entries are not always repeated. Inconclusive results are not listed. Where a structure was tested more than once in an assay, its records may differ in their call. Activity calls are given as the source filed them. Unless noted, the call rests on the fitted dose curve; in most records, active means well fitted curve in the direction sought with a large enough effect; inconclusive means small, poorly fitted or top-dose-only effect, or another doubt; inactive means no such curve, though single readings can be large; an effect the other way counts as inactive or inconclusive.

Experiments:
[1] = target: Protein phosphatase 1D (Homo sapiens) (UniProt O15297); experiment: Rhodamine-PBP qHTS Assay for Modulators of WT P53-Induced Phosphatase 1 (WIP1) (AID 1347425); further: % of control where 0% means no effect
Procedure, shortened: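 Read-out: Rhodamine-PBP fluorescence (ex 525/em 598 nm) for released Pi, read each minute for 11 min after adding 10 uM VEPPL-pS-QETFS; signal taken as f1 minus pre-substrate f0. Enzyme 5 nM WIP1 with 1 hr room-temperature compound preincubation.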

[2] = Primary qHTS for inhibitors of La Crosse Virus (LACV) - induced cell death in SH-SY5Y cells (AID 1508616);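 further: top concentration of the series differs between compounds; 0% = infected DMSO wells and 100% = uninfected DMSO wells; higher means more rescue of cells from virus-induced death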
Procedure, shortened: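 Screening measures cell viability in LACV-infected SH-SY5Y cultures. Compound was added before virus (0.01 MOI), and ATP was detected by luminescence 6 days later.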

[3] = Primary qHTS for small molecule stabilizers of the endoplasmic reticulum resident proteome: Secreted ER Calcium Modulated Protein (SERCaMP) assay (AID 1508630); further: on the % scale 0 is the no-effect control and ±100 the full control effect
Procedure, shortened: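 The SH-SY5Y reporter protocol was run at 3 concentrations up to 38.3 uM (primary) or 11 concentrations (follow-up): 16 h compound, 100 nM thapsigargin for 4 h, then extracellular luciferase luminescence.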

[4] = A High-Content qHTS Against Drug Library for the Identification of Small Molecules that Inhibit DYT1 Early Onset Primary Dystonia-Associated Cell Pathology (AID 1645839; calls by dose curve; further: series mostly up to about 46 µM)
Procedure, shortened: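 Induced EGFP-delE TorsinA cells are imaged after 48 h of compound treatment. Punctate fusion-protein distribution gives the %pathology value, while nuclei counts flag toxicity. Wild-type EGFP-hTOR1A cells define the normal pattern.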

[5] = target: Cytochrome P450 2D6 (Homo sapiens) (UniProt P10635); experiment: Cytochrome P450 family 2 subfamily D member 6 (CYP2D6) small molecule antagonists: luciferase biochemical (cell-free) qHTS assay (AID 1645840; active means well fitted curve in the direction sought with a large enough effect in the repeat runs; an effect the other way counts as inactive or inconclusive; further: nearly all actives have a fitted effect of over 55% in size; further: potency means the concentration at half of the fitted maximal effect)
Procedure, shortened: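 P450-Glo CYP2D6 system: proluciferin substrate converted by enzyme to luciferin, read by luminescence proportional to activity. Enzyme-substrate mix with compound 10 min at room temperature, then NADPH regeneration 1 h before detection reagent.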

[6] = target: Calcium and integrin-binding protein 1 (Homo sapiens) (UniProt Q99828); experiment: Primary qHTS for Identification of Calcium Integrin Binding Protein 1 (CIB1) Competitor (AID 1508620);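 further: GST tagged CIB1 binding a fluorescein labelled alphaIIb integrin peptide tracer; top concentration of the series differs between compounds; on the % scale 0 is the no-effect control and ±100 the full control effect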
Procedure, shortened: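 Fluorescence polarization competition: CIB1-GST (1 uM final) preincubated with compound 15 min at room temperature, then FITC-labeled alphaIIb peptide (100 nM final) added for another 15 min. Polarization read at Ex 480/Em 540.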

[7] = target: Cytochrome P450 2C9 (Homo sapiens) (UniProt P11712); experiment: Cytochrome P450 family 2 subfamily C member 9 (CYP2C9) small molecule antagonists: luciferase biochemical (cell-free) qHTS assay (AID 1645842; active means well fitted curve in the direction sought with a large enough effect in the repeat runs; an effect the other way counts as inactive or inconclusive; further: nearly all actives have a fitted effect of over 55% in size; further: potency means the concentration at half of the fitted maximal effect)
Procedure, shortened: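 P450-Glo CYP2C9 system: proluciferin substrate with enzyme in mix containing 0.4% BSA, 10 min at room temperature, then NADPH regeneration solution added and incubated 1 h at 37C. Detection reagent stopped reaction; luminescence read after 20 min as RLU.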

[8] = target: N-terminal Xaa-Pro-Lys N-methyltransferase 1 (Homo sapiens) (UniProt Q9BV86); experiment: Confirmatory qHTS for Inhibitors of N-terminal methyltransferase 1 (NTMT1): MTaseGlo Assay (AID 1645874); conditions: NTMT1 enzyme, MTase-Glo SAH luminescence; further: potency means the concentration at half of the fitted maximal effect; nearly all actives have a fitted effect of over 65% in size
Procedure, shortened: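 SPKRIA peptide at 1 uM was methylated by 125 nM NTMT1 using 100 uM SAM over 30 min at room temperature, following a 15 min compound preincubation. Product SAH was detected luminescently.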

[9] = Counterscreen qHTS for small molecule stabilizers of the endoplasmic reticulum resident proteome: GLuc-NoTag assay (AID 1508627); further: potency means the concentration at half of the fitted maximal effect
Procedure, shortened: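 Secreted GLuc lacking the SERCaMP modification is measured in SH-SY5Y cells exposed to compound for 19 h and then to thapsigargin (100 nM, 4 h) to deplete ER calcium; hits retested at 11 concentrations, up to 76.6 uM.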

[10] = target: Protein phosphatase 1D (Homo sapiens) (UniProt O15297); experiment: RapidFire Mass Spectrometry qHTS Assay for Modulators of WT P53-Induced Phosphatase 1 (WIP1) (AID 1347424);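 further: amount of dephosphorylated VEPPL-S-QETFS peptide product formed by WIP1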; further: potency means the concentration at half of the fitted maximal effect
Procedure, shortened: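 Mass-spectrometric measurement of dephosphorylated peptide after a 5 min room-temperature reaction of 10 nM WIP1 with 2 uM phosphopeptide, following 1 h compound preincubation in 30 mM MgCl2 buffer.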

[11] = Validation qHTS assay for inhibitors of Activation Induced Cytidine Deaminase (AID): UDG Counterscreen signal (AID 1347427); further: 0% is about no effect
Procedure, shortened: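 Fluorescence at 560 nm excitation, 665 nm emission reports UDG signal after 250 mM NaOH (2x) addition and 30 min. Enzymes (AID 1 uM, UDG 2 U/mL, at 4/3x) preincubated 10 min with compound, then 4 h with 4x 250 nM DJC20/DJC23 substrate at room temperature.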

[12] = target: Single-stranded DNA cytosine deaminase (Homo sapiens) (UniProt Q9GZX7); experiment: Validation qHTS assay for inhibitors of Activation Induced Cytidine Deaminase (AID): AID signal (AID 1347429); further: potency means the concentration at half of the fitted maximal effect
Procedure, shortened: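 Compounds (up to 114 uM final) are tested against AID plus UDG using DJC20/DJC23 FRET substrate. Reactions incubate 4 hr at room temperature, receive NaOH for 30 min, and are read at Ex 540/Em 590 nm.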

[13] = target: Calcium and integrin-binding protein 1 (Homo sapiens) (UniProt Q99828); experiment: Validation qHTS for Identification of Calcium Integrin Binding protein 1 (CIB1) Competitor (AID 1508618); further: on the % scale 0 is the no-effect control and ±100 the full control effect
Procedure, shortened: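 CIB1-GST (1 uM final) in 5 mM HEPES pH 7.4, 125 mM NaCl, 5 mM CaCl2, 0.01% Tween20 was preincubated 15 min at room temperature with compound (up to 114 uM), then FITC-alphaIIb peptide (100 nM) added for 15 min; fluorescence polarization read.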

[14] = Confirmatory qHTS for small molecule stabilizers of the endoplasmic reticulum resident proteome: Secreted ER Calcium Modulated Protein (SERCaMP) assay (AID 1508628); further: nearly all actives have a fitted effect of over 40% in size; further: potency means the concentration at half of the fitted maximal effect
Procedure, shortened: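 GLuc-SERCaMP-expressing SH-SY5Y cells, pretreated 16 h with compound, are challenged with thapsigargin to empty ER calcium stores; after 4 h, coelenterazine is added directly to the medium and luminescence is imaged.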

Papain (Carica papaya) = Papain (Carica papaya) (UniProt P00784); experiment: Primary qHTS assay for inhibitors of the protease papain (AID 1645873);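 further: papain turnover of Z-FR-AMC read as the AMC fluorescence gain over 10 min; series mostly up to about 50 µM; on the % scale 0 is the no-effect control and ±100 the full control effect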
Chain of Papain (Carica papaya) (P00784 whole entry, looked up): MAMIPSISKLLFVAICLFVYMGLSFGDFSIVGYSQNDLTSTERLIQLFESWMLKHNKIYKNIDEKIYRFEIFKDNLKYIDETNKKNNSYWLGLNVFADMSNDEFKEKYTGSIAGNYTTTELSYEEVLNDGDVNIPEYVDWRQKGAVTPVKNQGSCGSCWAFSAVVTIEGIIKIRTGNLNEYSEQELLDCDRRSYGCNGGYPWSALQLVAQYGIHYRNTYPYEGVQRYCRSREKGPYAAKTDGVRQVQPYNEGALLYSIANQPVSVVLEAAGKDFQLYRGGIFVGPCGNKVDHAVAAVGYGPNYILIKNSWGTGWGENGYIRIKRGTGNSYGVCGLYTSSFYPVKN

Chain of Single-stranded DNA cytosine deaminase (Homo sapiens) (Q9GZX7 whole entry, looked up): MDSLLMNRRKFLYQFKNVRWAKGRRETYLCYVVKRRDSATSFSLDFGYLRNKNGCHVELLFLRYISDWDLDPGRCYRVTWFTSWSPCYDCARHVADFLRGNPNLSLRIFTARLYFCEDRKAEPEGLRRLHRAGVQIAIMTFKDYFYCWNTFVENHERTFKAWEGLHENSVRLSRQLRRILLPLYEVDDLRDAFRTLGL
Chain of Cytochrome P450 2D6 (Homo sapiens) (P10635 whole entry, looked up): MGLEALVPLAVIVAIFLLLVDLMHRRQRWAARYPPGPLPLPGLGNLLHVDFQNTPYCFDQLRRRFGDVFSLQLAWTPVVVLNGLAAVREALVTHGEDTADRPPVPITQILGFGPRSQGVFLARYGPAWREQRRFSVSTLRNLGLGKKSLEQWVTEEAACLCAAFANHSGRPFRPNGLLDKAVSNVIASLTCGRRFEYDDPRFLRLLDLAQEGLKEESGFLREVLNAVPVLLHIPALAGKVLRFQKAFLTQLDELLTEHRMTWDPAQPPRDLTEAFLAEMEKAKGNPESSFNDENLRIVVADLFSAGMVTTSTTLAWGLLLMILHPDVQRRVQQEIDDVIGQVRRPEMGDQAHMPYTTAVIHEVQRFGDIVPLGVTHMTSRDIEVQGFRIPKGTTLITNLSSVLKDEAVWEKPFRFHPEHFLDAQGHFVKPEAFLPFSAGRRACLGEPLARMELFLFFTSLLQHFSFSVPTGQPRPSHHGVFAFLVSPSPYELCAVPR
Chain of Cytochrome P450 2C9 (Homo sapiens) (P11712 whole entry, looked up): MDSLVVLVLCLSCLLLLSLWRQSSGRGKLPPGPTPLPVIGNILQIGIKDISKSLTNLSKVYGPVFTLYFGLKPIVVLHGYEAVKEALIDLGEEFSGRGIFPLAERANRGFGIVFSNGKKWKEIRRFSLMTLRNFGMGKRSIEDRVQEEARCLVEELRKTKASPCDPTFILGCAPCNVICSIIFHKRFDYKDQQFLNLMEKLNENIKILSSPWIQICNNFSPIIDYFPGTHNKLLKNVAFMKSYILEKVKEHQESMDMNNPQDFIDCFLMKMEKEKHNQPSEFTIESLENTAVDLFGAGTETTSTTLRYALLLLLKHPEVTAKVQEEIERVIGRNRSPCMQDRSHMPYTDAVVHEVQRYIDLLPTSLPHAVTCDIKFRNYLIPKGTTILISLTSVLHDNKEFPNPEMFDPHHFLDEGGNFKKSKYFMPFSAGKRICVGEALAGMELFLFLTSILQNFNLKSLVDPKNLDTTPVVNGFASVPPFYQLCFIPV
Chain of Calcium and integrin-binding protein 1 (Homo sapiens) (Q99828 whole entry, looked up): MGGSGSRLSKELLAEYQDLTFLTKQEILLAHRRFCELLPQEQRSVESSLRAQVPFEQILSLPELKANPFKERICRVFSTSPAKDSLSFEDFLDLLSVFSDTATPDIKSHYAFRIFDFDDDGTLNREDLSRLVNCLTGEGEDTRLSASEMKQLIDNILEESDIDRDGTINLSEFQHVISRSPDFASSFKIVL
Chain of Protein phosphatase 1D (Homo sapiens) (O15297 whole entry, looked up): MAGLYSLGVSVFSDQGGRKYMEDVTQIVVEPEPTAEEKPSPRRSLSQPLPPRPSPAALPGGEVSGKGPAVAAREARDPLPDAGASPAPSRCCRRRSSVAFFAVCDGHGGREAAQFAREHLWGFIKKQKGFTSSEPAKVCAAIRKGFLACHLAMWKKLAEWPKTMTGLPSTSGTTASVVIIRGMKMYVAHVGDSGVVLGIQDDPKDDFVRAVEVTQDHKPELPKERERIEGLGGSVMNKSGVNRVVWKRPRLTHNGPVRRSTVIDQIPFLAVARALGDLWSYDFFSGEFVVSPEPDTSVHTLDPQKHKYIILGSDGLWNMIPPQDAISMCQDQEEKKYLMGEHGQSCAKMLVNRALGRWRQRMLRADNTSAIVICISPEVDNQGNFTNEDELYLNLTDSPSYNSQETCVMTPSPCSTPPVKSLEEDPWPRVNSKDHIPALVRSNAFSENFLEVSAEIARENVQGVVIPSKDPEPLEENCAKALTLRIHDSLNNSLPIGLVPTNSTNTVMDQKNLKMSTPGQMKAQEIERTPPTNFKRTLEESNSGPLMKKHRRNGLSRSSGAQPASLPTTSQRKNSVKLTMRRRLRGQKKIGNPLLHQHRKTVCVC
Chain of N-terminal Xaa-Pro-Lys N-methyltransferase 1 (Homo sapiens) (Q9BV86 whole entry, looked up): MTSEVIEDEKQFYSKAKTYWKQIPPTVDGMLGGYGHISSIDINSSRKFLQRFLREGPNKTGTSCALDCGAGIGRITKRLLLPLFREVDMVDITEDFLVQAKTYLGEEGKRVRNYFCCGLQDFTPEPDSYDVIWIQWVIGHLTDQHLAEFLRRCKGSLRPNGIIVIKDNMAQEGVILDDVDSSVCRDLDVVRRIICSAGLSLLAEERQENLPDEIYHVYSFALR

Cc1c(N)c(=O)n(-c2ccccc2)n1C
inactive: outcome [1] | Potency [2] | Potency [3] | Potency [4] | Potency [5]

Clc1ccccc1-c1nc(-c2ccncc2)no1
inactive: outcome [1] | Potency [2] | Potency [6] | Potency [3] | Potency [4]
active: Potency [5] 3.47 µM | Potency [7] 5.49 µM | Potency [8] 25.1 µM

S=c1[nH]c2ccccc2s1
inactive: outcome [1] | Potency [2] | Potency [6] | Potency [3]
active: Potency [5] 29.1 µM | Potency [7] 15.9 µM

CC(C)OC(=O)c1cc(C(=O)OC(C)C)cc([N+](=O)[O-])c1
active: Potency [5] 3.73 µM | Potency [7] 0.748 µM
inactive: outcome [1] | Potency [2] | Potency [6] | Potency [9] | Potency [4]

COc1ccnc2c1CCCCC2S(=O)c1nc2ccccc2[nH]1 (centres undefined)
active: Potency [5] 0.347 µM | Potency [7] 9.77 µM
inactive: outcome [1] | Potency [2] | Potency [3] | Potency [4]

Cc1ccc2c(n1)Oc1ccc(C(C)C(=O)OCC(=O)N(C)C)cc1C2 (centres undefined)
inactive: outcome [1] | Potency [2] | Potency [6] | Potency [3] | Potency [4]

COc1cc2c3cc1Oc1cc(ccc1O)C[C@@H]1c4c(cc(OC)c(O)c4Oc4ccc(cc4)C[C@@H]3N(C)CC2)CC[N+]1(C)C
inactive: outcome [1] | Potency [2] | Potency [3] | Potency [4] | Potency [5] | Potency [7]

CN1CCN(c2cc3c(nn2)Oc2ccccc2N3C)CC1
inactive: outcome [1] | activity change [2] 13.6% [at 1.78 µM] | Potency [6] | Potency [3] | Potency [4] | Potency [5] | Potency [7]

NC(=O)C(c1ccccc1)(c1ccccc1)[C@@H]1CCN(CCc2ccc3c(c2)CCO3)C1
active: Potency [5] 0.617 µM
inactive: outcome [1] | Potency [2] | Potency [6] | Potency [7]

Nc1cc(-c2ccncc2)c[nH]c1=O
inactive: Potency [2] | Potency [3] | Potency [4]
active: Potency [10] 22.4 µM | Potency [5] 12.3 µM | Potency [7] 11 µM

NCCO
inactive: outcome [1] | Potency [2] | Potency [9] | Potency [4] | Potency [5] | Potency [7]

CCCCC1C(=O)N(c2ccccc2)N(c2ccc(O)cc2)C1=O (centres undefined)
inactive: Potency [10] | Potency [2] | Potency [6] | Potency [3]
active: Potency [7] 8.71 µM

O=C(CS)Nc1ccccc1
inactive: outcome [1] | Potency [2] | Potency [3]
active: Potency [7] 4.9 µM

c1ccc2sc(SSc3nc4ccccc4s3)nc2c1
inactive: outcome [1] | activity change [2] 7.43% [at 1.78 µM] | Potency [6] | Potency [3] | Potency [4] | Potency [5]
active: Potency [7] 9.52 µM

Cc1ccc(C(=O)c2ccc(CC(=O)O)n2C)cc1
inactive and 15.1 µM (active): Potency [7]
inactive: outcome [1] | Potency [2] | Potency [4] | Potency [5]

CCOc1ccc2nc(S(N)(=O)=O)sc2c1
inactive: outcome [1] | Potency [2] | Potency [3] | Potency [4] | Potency [5]

O=C(/C=C/c1ccccc1)NCCO
active: Potency [7] 5.49 µM
inactive: outcome [1] | Potency [2] | Potency [3]

Cc1[nH]cnc1CN1CCc2c(c3ccccc3n2C)C1=O
inactive: outcome [1] | Potency [2] | Potency [6] | Potency [3] | Potency [4]
active: Potency [5] 7.76 µM | Potency [7] 1.55 µM

COc1ccc(-c2cc(=S)ss2)cc1
active: Potency [7] 11 µM
inactive: Potency [10] | Potency [2] | Potency [6] | Potency [3] | Potency [4]

C=CCCCCCCCCC(=O)O
inactive: outcome [1] | Potency [2] | Potency [4] | Potency [5] | Potency [7]

CN(C)CCn1nnnc1SCC1=C(C(=O)O)N2C(=O)[C@@H](NC(=O)Cc3csc(N)n3)[C@H]2SC1
inactive: outcome [1] | Potency [2] | Potency [4] | Potency [7]

CCCCN1CCC(n2c(=O)[nH]c3ccccc32)CC1
inactive: Potency [11] | Potency [12] | Potency [2] | Potency [3]

Cc1nc2sccn2c(=O)c1CCN1CCC(=C(c2ccccc2)c2ccc(F)cc2)CC1
inactive: Potency [11] | Potency [12] | Potency [2]

CC(C)ON([C@@H](C(=O)NO)C(C)C)S(=O)(=O)c1ccc(-c2ccccc2)cc1
inactive: Potency [11] | Potency [12]

NC(=S)NCCC[C@H](N)C(=O)O
inactive: Potency [11] | Potency [12] | Potency [2] | Potency [3]

Cn1cc(C2=C(c3ccc(Cl)cc3Cl)C(=O)NC2=O)c2ccccc21
active: Potency [9] 0.447 µM | Potency [14] 39.8 µM
inactive: Potency [11] | Potency [12] | Potency [2] | outcome [13] | Potency [3] | Potency (Papain (Carica papaya))

O=C(O)[C@@H]1C[C@@H](C(=O)O)N1
inactive: Potency [11] | Potency [12] | Potency [2] | Potency [3]

COc1ccccc1N1CCN(CCCCNS(=O)(=O)c2cccc3c(N(C)C)cccc23)CC1
inactive: Potency [11] | Potency [12] | Potency [2]

Ic1ccc(N2CCN(Cc3c[nH]c4ncccc34)CC2)cc1
inactive: Potency [11] | Potency [12] | Potency [2] | Potency [3]

N=C(N)SCCc1ccc(CCSC(=N)N)cc1
inactive: Potency [11] | Potency [12] | Potency [2] | Potency [3]

Cc1ccc(C(=O)O[C@H](C(=O)O)[C@@H](OC(=O)c2ccc(C)cc2)C(=O)O)cc1 (tested in a mixture with another compound)
inactive: Potency [11] | Potency [12] | Potency [2] | Potency [14]

CCCCCCCCCCCCCCCCCCNC(=O)OCC(COP(=O)([O-])OCC[n+]1ccsc1)OC (centres undefined)
inactive: Potency [11] | Potency [12] | Potency [2] | Potency [3]

O=C(O)CC1CC(c2ccccc2)=NO1 (centres undefined)
inactive: Potency [11] | Potency [12] | Potency [2] | Potency [3]

COc1cc2nc(N3CCN(C(=O)OCc4ccccc4)C(C(=O)NC(C)(C)C)C3)nc(N)c2cc1OC (centres undefined)
inactive: Potency [11] | Potency [12] | Potency [2]

C[N+](C)(CCCCCC[N+](C)(C)CCCN1C(=O)c2cccc3cccc(c23)C1=O)CCCN1C(=O)c2cccc3cccc(c23)C1=O
inactive: Potency [11] | Potency [2] | Potency [3]
active: Potency [12] 1.41 µM
